The values below come from PubChem BioAssay (NCATS).

Molecules are shown by their SMILES. Results filed as inconclusive are left out. The source made the active and inactive calls. Calls follow the shape of the dose curve; as a rule, active = well fitted curve in the direction sought with a large enough effect; inconclusive = small, poorly fitted or top-dose-only effect, or another doubt; inactive = no such curve, though single readings can be large; an effect the other way counts as inactive or inconclusive. Where a SMILES comes first, the peptide text is derived from it. [ ]: non-standard residue; d: D form. ξ: configuration not given here. ξLac(3-iPr) = CC(C)CC(O)C(=O)O; NMeV = CN[CH](C(=O)O)C(C)C; βAla = NCCC(=O)O

Assay [1] concerns the target Glutathione peroxidase 1 (Homo sapiens) (UniProt P07203). Nature of the assay: Primary qHTS Assay for Inhibitors of Recombinant Selenoprotein Glutathione Peroxidase 1 (GPX1) (AID 1845191). Also: nearly all actives have a fitted effect of over 65% in size. The essentials: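 10 nM GPX1 + cpd, 30 min RT; start w/ 1 mM GSH, 0.5 mM cumene hydroperoxide, 0.5 mM NADPH, 100 nM GR, 0.01% BSA; buffer 50 mM Tris-HCl pH 7.5, 2 mM EDTA, 150 mM NaCl; Fl 340/450, 0 & 15 min.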

Assay [2] addresses Phospholipid hydroperoxide glutathione peroxidase GPX4 (Homo sapiens) (UniProt P36969). Nature of the assay: Primary qHTS Assay for Inhibitors of Recombinant Selenoprotein Glutathione Peroxidase 4 (GPX4) (AID 1845192). Also: nearly all actives have a fitted effect of over 65% in size. The essentials:
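NADPH consumption, followed by fluorescence at 340/450 nm between 0 and 15 min, reports GPX4 activity via coupled glutathione reductase (100 nM). Enzyme 200 nM was pre-exposed to compound 30 min; 0.5 mM cumene hydroperoxide and 1 mM GSH served as substrates.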

A short description of assay [3]: Primary fluorescence-based thiol-reactive (MSTI) qHTS assay for identification of artifact compounds. (AID 1845221). Also: nearly all actives have a fitted effect of over 65% in size. Also: potency is read from the fitted curve at half-maximal effect. The essentials: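 Curve-fitted percent inhibition (4-parameter Hill) derived from fluorescence, Ex 525/Em 598 nm, scaled with Acetyl-MSTI and MSTI; 1 h incubation at room temperature.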
For orientation: qHTS replaces the single test concentration by a dilution series.

Assay [4] concerns Nanoluciferase (engineered Oplophorus gracilirostris luciferase). Description: Primary Nanoluciferase (NLuc) qHTS assay for identification of artifact compounds. (AID 1845222).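 Also: NLuc secreted into diluted conditioned medium of S16 cells; series mostly up to about 54 µM.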 An outline of the steps: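 NLuc from S16 cell medium (1:55) plus test compounds, 15 min, room temperature. Luminescence after Nano-Glo (1:100) addition, 5 min.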
Assay [5] can be described thus: Primary redox qHTS assay for identification of artifact compounds. (AID 1845223). The essentials:
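Amplex Red (25 uM) and HRP (250 mU/mL) in HBSS, with compounds for 15 min, then 250 uM DTT for 30 min, room temperature, dark. Fluorescence 525/598 nm read; normalized to DMSO and 10 uM DA3003; Hill fit.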

Assay [6] deals with Luciferin 4-monooxygenase (Photinus pyralis) (UniProt P08659). Description: Primary firefly luciferase (FLuc) qHTS assay for identification of artifact compounds. (AID 1845220). Also: series mostly up to about 54 µM; nearly all actives have a fitted effect of over 60% in size. The essentials:
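FLuc 10 nM; luciferin 10 uM; ATP 10 uM; Tris-acetate pH 7.6, Mg-acetate 10 mM; 15 min RT preincubation; 5 min reaction; luminescence.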

Chain of Glutathione peroxidase 1 (Homo sapiens) (P07203 whole entry, looked up): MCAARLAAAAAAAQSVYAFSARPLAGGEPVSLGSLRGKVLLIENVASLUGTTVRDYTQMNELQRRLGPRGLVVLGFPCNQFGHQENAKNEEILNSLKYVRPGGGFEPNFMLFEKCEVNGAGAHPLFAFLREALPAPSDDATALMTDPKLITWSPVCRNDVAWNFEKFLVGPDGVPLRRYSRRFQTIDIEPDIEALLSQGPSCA
Chain of Phospholipid hydroperoxide glutathione peroxidase GPX4 (Homo sapiens) (P36969 whole entry, looked up): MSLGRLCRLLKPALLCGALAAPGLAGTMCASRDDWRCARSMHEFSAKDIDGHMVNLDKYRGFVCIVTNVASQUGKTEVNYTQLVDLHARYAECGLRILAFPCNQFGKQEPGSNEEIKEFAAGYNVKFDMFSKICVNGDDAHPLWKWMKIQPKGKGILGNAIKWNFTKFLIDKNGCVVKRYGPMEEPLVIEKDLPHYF

Regarding `O=C(Nc1c(-c2cccs2)nc2ccccn12)c1ccc(Cl)cc1`, the Potency entry in assay [1], in assay [2], in assay [3], in assay [4] and in assay [5] was “inactive” throughout.

For `COc1ccc(C(=O)n2c(C)c(Cc3cccc(O[C@@H](C)C(=O)O)c3)c3cc(OC(F)(F)F)ccc32)cc1`, the Potency entry in assay [1], in assay [6], in assay [3], in assay [4] and in assay [5] was “inactive” in each case.

Regarding `CC(C)(C)C(=O)CN1C(=O)[C@H](NC(=O)Nc2cccc(C(=O)O)c2)CN(C2CCCCC2)c2ccccc21`, the Potency result in assay [1], in assay [6], in assay [3], in assay [4] and in assay [5] was “inactive” in each case.

In the case of `Cc1ccc(NC(=O)C(=O)NC2CC(C)(C)NC(C)(C)C2)cc1`, the Potency result in assay [1], in assay [2], in assay [3], in assay [4] and in assay [5] was “inactive” in each case.

As for `CS(=O)(=O)N(CC(=O)NCC1CC1)c1cc(C(F)(F)F)ccc1Cl`, the Potency result in assay [1], in assay [2], in assay [3], in assay [4] and in assay [5] was “inactive” each time.

On to `CC[C@]12C=CCN3CC[C@@]4(c5cc([C@@]6(C(=O)OC)C[C@H]7C[C@@H](C(C)(F)F)CN(Cc8c6[nH]c6ccccc86)C7)c(OC)cc5N(C)[C@H]4[C@@](O)(C(=O)OC)[C@@H]1OC(C)=O)[C@@H]32`, for which the Potency result in assay [1], in assay [2], in assay [3], in assay [4] and in assay [5] was “inactive” each time.

Turning to `CC1COC(Nc2ccc3ncnc(Nc4ccc(OCc5nccs5)c(Cl)c4)c3c2)=N1` (stereo unspecified), the Potency entry in assay [1], in assay [2], in assay [3] and in assay [5] was “inactive” throughout.

In the case of `CC(/C=C/C1=CC2=CC(=O)C(C)(O)C(O)C2=CO1)=C\C(C)CCO` (stereo unspecified), the Potency result in assay [1], in assay [2], in assay [4] and in assay [5] was “inactive” throughout.

Turning to `COc1cc2c3c(cc4ccccc4c3c1O)NC2=O`, the Potency result in assay [1], in assay [6], in assay [4] and in assay [5] was “inactive” throughout. Further, the Potency in assay [3] was 10.6 µM (active).

For `CC1(C)CC2C=C(C(=O)O)C3COC(=O)C(O)(CO)C23C1` (stereo unspecified), the Potency result in assay [1], in assay [2], in assay [4] and in assay [5] was “inactive” in each case.

Take `OC/C=C/c1ccc(O[C@@H]2O[C@H](CO)[C@@H](O)[C@H](O)[C@H]2O)cc1`: the Potency result in assay [1], in assay [2], in assay [4] and in assay [5] was “inactive” each time.

As for `Cc1ccc(S(=O)(=O)n2ccc(-c3c(-c4ccc(Cl)cc4)noc3C)n2)cc1`, the Potency entry in assay [1], in assay [2], in assay [3], in assay [4] and in assay [5] was “inactive” throughout.

Consider `C[C@H](NC(c1cccc2[nH]c(=O)c(=O)[nH]c12)P(=O)(O)O)c1ccc(Br)cc1` (stereo partly specified), for which the Potency result in assay [1], in assay [2], in assay [3], in assay [4] and in assay [5] was “inactive” each time.

With `CC(C)CC1OC(=O)C2CCCN2C(=O)CCNC(=O)C(Cc2ccccc2)NC(=O)C(C(C)C)N(C)C(=O)C(C(C)C)N(C)C1=O` (stereo unspecified) (cyclo([ξLac(3-iPr)][NMeV][NMeV]F[βAla]P); configuration not given here), the Potency result in assay [1], in assay [2], in assay [3], in assay [4] and in assay [5] was “inactive” each time.

As to `CN[C@H](CC(C)C)C(=O)N[C@H]1C(=O)N[C@@H](CC(N)=O)C(=O)N[C@H]2C(=O)N[C@H]3C(=O)N[C@H](C(=O)N[C@H](C(=O)O)c4cc(O)cc(O)c4-c4cc3ccc4O)[C@H](O[C@H]3C[C@](C)(N)[C@@H](O)[C@H](C)O3)c3ccc(c(Cl)c3)Oc3cc2cc(c3O[C@@H]2O[C@H](CO)[C@@H](O)[C@H](O)[C@H]2O[C@H]2C[C@](C)(NCc3ccc(-c4ccc(Cl)cc4)cc3)[C@@H](O)[C@H](C)O2)Oc2ccc(cc2Cl)[C@H]1O`, the Potency entry in assay [1], in assay [2], in assay [3], in assay [4] and in assay [5] was “inactive” each time.

As for `O=C(CSc1nc2c(c(=O)n1-c1ccccc1)SCC2)Nc1ccc(-c2ccccc2)cn1`, the Potency entry in assay [1], in assay [2], in assay [3], in assay [4] and in assay [5] was “inactive” in each case.
